In PubChem BioAssay (EPA / NIEHS):
Records with an inconclusive call do not appear. Calls of active or inactive are those of the source. The calls were made as follows, unless noted: active = hit-call score of the fitted dose curve at least 0.9, where 1 is the maximum; inactive = score below 0.9.

How the values were obtained:
[1] = target: Glucocorticoid receptor (Homo sapiens) (UniProt P04150); assay: ATG_GR_TRANS: Attagene TRANS-FACTORIAL HepG2 Assay for human Glucocorticoid Receptor (GR) (AID 2282978; active = hit-call score of the fitted dose curve at least 0.9, where 1 is the maximum;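 also: activators score as hits since higher reporter transcript over DMSO is fitted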); conditions: HepG2 Attagene TRANS GR reporter, mRNA transcription
Chain of Glucocorticoid receptor (Homo sapiens) (P04150 whole entry, looked up, the tested form may be a part): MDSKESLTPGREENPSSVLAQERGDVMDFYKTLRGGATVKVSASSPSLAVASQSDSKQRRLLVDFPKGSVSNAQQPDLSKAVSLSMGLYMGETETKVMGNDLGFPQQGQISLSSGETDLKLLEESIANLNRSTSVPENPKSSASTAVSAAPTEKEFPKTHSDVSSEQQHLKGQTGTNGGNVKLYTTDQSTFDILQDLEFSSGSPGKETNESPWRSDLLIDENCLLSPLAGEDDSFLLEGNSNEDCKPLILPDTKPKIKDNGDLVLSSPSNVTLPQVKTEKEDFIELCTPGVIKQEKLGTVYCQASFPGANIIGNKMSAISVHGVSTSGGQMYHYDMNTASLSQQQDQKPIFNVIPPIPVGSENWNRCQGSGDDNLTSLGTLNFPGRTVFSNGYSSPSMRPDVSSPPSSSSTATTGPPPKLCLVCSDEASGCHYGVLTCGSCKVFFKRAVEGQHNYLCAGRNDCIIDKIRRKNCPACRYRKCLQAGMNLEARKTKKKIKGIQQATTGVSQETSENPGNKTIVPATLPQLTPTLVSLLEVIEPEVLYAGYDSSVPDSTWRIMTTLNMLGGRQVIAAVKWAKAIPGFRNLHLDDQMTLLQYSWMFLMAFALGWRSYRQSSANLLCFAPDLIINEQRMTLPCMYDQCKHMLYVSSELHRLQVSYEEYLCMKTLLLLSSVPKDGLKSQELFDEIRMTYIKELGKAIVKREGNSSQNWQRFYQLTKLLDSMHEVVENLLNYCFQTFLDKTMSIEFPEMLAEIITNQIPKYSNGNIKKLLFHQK
Method in brief: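 Exogenous NR-GAL4 fusion activity was assessed through induced GAL4-UAS reporter transcripts in transfected human HepG2 cells, quantified after 24 h by RT-PCR and fluorescent capillary electrophoresis with DMSO as baseline.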

[2] = target: Bile acid receptor (Homo sapiens) (UniProt Q96RI1); assay: ATG_FXR_TRANS: Attagene TRANS-FACTORIAL HepG2 Assay for Farnesoid X Receptor (FXR) (AID 2282979; active = hit-call score of the fitted dose curve at least 0.9, where 1 is the maximum;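 also: hits raise reporter mRNA above DMSO so AC50 marks FXR activation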); conditions: HepG2 Attagene TRANS FXR-GAL4 reporter transcription
Method in brief: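 Read-out: fluorescent reporter transcripts quantified by capillary electrophoresis after RT-PCR of total RNA. Source cells were HepG2 transiently carrying chimeric NR-GAL4 plus GAL4-UAS reporter units, dosed 24 h. Activity fitted upward relative to DMSO baseline.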

[3] = target: Oxysterols receptor LXR-alpha (Homo sapiens) (UniProt Q13133); assay: ATG_LXRa_TRANS: Attagene TRANS-FACTORIAL HepG2 Assay for human Liver X Receptor alpha (LXRa) (AID 2282980; active = hit-call score of the fitted dose curve at least 0.9, where 1 is the maximum); conditions: HepG2 Attagene TRANS reporter, LXRa transactivation
Chain of Oxysterols receptor LXR-alpha (Homo sapiens) (Q13133 whole entry, looked up, the tested form may be a part): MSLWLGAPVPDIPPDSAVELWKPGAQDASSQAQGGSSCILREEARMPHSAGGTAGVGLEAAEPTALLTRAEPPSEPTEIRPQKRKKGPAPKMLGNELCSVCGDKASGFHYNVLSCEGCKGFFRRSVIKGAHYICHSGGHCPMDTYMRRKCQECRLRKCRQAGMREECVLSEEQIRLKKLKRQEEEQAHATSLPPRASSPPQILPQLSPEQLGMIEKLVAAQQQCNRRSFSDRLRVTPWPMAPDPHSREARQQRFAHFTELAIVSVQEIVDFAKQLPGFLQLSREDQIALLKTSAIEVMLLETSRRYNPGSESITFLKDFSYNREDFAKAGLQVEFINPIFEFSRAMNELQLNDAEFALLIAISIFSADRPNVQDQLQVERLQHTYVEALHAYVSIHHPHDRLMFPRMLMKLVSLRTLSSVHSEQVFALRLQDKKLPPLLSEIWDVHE
Method in brief: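 Read-out: reporter transcript levels by RT-PCR plus capillary electrophoresis, fluorescence intensity. Transiently transfected HepG2, exogenous NR-GAL4 chimera, GAL4-UAS reporters; 24 h compound exposure. Activity = increase over DMSO negative control.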

[4] = target: Hepatocyte nuclear factor 4-alpha (Homo sapiens) (UniProt P41235); assay: ATG_HNF4a_TRANS: Attagene TRANS-FACTORIAL HepG2 Assay for human Hepatocyte Nuclear Factor 4 alpha (HNF4a) (AID 2282982; active = hit-call score of the fitted dose curve at least 0.9, where 1 is the maximum); conditions: HepG2 HNF4a transactivation reporter, mRNA readout
Chain of Hepatocyte nuclear factor 4-alpha (Homo sapiens) (P41235 whole entry, looked up, the tested form may be a part): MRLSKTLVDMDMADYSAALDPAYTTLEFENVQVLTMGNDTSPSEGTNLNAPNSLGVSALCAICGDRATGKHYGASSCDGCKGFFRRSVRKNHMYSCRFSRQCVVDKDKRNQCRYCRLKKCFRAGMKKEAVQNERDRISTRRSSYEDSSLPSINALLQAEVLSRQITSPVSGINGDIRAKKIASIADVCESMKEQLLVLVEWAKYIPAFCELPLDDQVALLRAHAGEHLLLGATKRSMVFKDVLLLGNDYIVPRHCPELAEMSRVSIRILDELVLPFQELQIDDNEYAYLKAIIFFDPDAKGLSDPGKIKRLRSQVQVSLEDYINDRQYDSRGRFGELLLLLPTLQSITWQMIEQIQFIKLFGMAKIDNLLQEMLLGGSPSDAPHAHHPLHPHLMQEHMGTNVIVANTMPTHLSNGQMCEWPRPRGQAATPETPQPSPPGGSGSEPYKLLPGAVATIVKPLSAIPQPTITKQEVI
Method in brief: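 HepG2 cells transiently transfected with multiplexed GAL4-UAS reporter units responsive to chimeric NR-GAL4 proteins; compound exposure 24 h. Reporter mRNA quantified by RT-PCR, 6-FAM labelling, HpaI digestion and capillary electrophoresis; gain of signal versus DMSO baseline.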

[5] = ATG_M_06_TRANS: Attagene TRANS-FACTORIAL HepG2 Assay for M06 Transcription Factor (Internal Marker) (AID 2282983; active = hit-call score of the fitted dose curve at least 0.9, where 1 is the maximum); conditions: HepG2 Attagene TRANS M06 internal marker reporter
Method in brief: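 After a 24 h chemical treatment of transfected HepG2, RNA underwent DNase I treatment, reverse transcription and reporter-specific PCR; labelled, HpaI-digested products were sized by capillary electrophoresis. Signal increase relative to DMSO defined activity.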

[6] = ATG_M_32_TRANS: Attagene TRANS-FACTORIAL HepG2 Assay for M32 Transcription Factor (Internal Marker) (AID 2282984; active = hit-call score of the fitted dose curve at least 0.9, where 1 is the maximum;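 also: transcript level of a background control reporter unit measured by RT-PCR and capillary electrophoresis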); conditions: HepG2 Attagene TRANS M32 internal marker reporter
Method in brief: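 HepG2 cells transiently transfected with multiple GAL4-UAS reporter transcription units, dosed for 24 hours; reporter mRNA quantified by RT-PCR, 6-FAM primer extension, HpaI digestion and capillary electrophoresis. Gain-of-signal fitted versus DMSO baseline; internal background-control marker.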

[7] = target: Nuclear receptor subfamily 4 group A member 2 (Homo sapiens) (UniProt P43354); assay: ATG_NURR1_TRANS: Attagene TRANS-FACTORIAL HepG2 Assay for human Nuclear Receptor Related Protein 1 (NURR1) (AID 2282985; active = hit-call score of the fitted dose curve at least 0.9, where 1 is the maximum); conditions: HepG2 Attagene TRANS reporter, mRNA readout
Chain of Nuclear receptor subfamily 4 group A member 2 (Homo sapiens) (P43354 whole entry, looked up, the tested form may be a part): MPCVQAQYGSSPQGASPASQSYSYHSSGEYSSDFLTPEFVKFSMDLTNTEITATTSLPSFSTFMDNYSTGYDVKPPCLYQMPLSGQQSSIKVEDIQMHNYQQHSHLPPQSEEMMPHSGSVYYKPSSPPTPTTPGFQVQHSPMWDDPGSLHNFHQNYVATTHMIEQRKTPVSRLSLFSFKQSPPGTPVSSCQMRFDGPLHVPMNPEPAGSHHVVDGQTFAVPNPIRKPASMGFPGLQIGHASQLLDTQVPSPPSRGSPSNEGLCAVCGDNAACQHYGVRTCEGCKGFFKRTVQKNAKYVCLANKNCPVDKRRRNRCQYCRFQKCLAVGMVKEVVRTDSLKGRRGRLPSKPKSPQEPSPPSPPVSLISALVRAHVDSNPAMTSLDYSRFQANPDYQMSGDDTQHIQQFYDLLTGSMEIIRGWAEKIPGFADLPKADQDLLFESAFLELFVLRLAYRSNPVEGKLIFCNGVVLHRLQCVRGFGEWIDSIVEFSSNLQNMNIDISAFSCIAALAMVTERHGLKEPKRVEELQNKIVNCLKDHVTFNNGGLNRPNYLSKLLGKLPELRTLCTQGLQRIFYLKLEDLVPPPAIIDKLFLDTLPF
Method in brief: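 HepG2 cells transiently transfected with GAL4-UAS reporter units and chimeric NR-Gal4 constructs; chemical exposure 24 h. Reporter mRNA quantified by RT-PCR, fluorescent labelling and capillary electrophoresis; gain of signal fitted relative to DMSO baseline.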

[8] = target: Transcriptional activator Myb (Homo sapiens) (UniProt P10242); assay: ATG_Myb_CIS: Attagene CIS-FACTORIAL HepG2 Assay for human Myeloblastosis (Myb) Proto-Oncogene Transcription Factor (AID 2282986); conditions: HepG2 Attagene CIS-FACTORIAL Myb reporter transcription; actives raise or lower the signal
Chain of Transcriptional activator Myb (Homo sapiens) (P10242 whole entry, looked up): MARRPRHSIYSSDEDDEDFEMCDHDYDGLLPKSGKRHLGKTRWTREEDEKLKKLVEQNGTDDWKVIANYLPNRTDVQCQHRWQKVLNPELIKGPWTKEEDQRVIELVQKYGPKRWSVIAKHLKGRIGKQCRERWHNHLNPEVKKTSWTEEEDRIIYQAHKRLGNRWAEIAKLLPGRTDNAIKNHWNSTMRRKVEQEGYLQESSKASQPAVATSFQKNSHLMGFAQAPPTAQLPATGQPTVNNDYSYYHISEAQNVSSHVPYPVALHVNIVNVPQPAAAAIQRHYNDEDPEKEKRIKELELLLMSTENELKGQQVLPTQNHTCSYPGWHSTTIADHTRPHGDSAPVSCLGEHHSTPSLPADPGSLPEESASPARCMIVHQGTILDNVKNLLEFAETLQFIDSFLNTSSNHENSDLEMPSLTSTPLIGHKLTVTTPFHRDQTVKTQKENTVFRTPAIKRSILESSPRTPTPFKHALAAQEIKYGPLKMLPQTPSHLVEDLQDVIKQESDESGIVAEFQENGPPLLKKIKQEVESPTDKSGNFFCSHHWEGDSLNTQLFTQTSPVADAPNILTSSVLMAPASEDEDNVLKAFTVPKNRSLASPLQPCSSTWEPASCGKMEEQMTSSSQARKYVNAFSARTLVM
Method in brief: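 In this HepG2 transient-transfection format, cis-regulated reporter mRNA is quantified 24 h post-dosing by RT-PCR with capillary electrophoresis, fitted bidirectionally to DMSO baseline.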

[9] = target: Nuclear respiratory factor 1 (Homo sapiens) (UniProt Q16656); assay: ATG_NRF1_CIS: Attagene CIS-FACTORIAL HepG2 Assay for human Nuclear Respiratory Factor 1 (NRF1) Orphan Gene (AID 2282987); conditions: HepG2 NRF1 cis-element reporter, Attagene multiplex; actives raise or lower the signal
Chain of Nuclear respiratory factor 1 (Homo sapiens) (Q16656 whole entry, looked up): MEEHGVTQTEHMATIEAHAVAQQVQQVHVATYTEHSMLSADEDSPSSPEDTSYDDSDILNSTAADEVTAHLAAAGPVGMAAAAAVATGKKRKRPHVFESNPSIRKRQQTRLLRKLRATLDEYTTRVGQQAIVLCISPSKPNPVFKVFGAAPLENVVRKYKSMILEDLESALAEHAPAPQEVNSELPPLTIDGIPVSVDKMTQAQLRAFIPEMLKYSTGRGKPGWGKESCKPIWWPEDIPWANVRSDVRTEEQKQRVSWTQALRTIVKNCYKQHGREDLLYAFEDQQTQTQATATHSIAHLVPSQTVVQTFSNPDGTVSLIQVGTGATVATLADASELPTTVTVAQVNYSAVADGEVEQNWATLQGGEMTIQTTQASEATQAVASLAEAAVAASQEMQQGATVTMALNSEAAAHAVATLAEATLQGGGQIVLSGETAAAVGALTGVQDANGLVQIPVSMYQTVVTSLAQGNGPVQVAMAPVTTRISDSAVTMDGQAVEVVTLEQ
Method in brief: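 Using DMSO as baseline, gain- or loss-of-signal was fitted for reporter mRNA levels in HepG2 cells transiently transfected with cis-regulated reporter units. Samples were taken 24 h after dosing and read by RT-PCR with capillary electrophoresis.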

[10] = ATG_NFI_CIS: Attagene CIS-FACTORIAL HepG2 Assay for human Nuclear Factor I (NFI) (AID 2282989); conditions: HepG2 cis-regulatory reporter, NFI response element transcription; actives raise or lower the signal
Method in brief: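 Reporter transcripts were measured by RT-PCR with fluorescent primer extension and capillary electrophoresis 24 h post-treatment. HepG2 cells carried transiently transfected cis-regulated reporter constructs reporting endogenous factor activity; gain or loss fitted against DMSO baseline.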

[11] = target: Myc proto-oncogene protein (Homo sapiens) (UniProt P01106); assay: ATG_Myc_CIS: Attagene CIS-FACTORIAL HepG2 Assay for human Myelocytomatosis (Myc) Proto-Oncogene Transcription Factor (AID 2282990); conditions: HepG2, Attagene cis-reporter transcription factor activity; actives raise or lower the signal
Chain of Myc proto-oncogene protein (Homo sapiens) (P01106 whole entry, looked up): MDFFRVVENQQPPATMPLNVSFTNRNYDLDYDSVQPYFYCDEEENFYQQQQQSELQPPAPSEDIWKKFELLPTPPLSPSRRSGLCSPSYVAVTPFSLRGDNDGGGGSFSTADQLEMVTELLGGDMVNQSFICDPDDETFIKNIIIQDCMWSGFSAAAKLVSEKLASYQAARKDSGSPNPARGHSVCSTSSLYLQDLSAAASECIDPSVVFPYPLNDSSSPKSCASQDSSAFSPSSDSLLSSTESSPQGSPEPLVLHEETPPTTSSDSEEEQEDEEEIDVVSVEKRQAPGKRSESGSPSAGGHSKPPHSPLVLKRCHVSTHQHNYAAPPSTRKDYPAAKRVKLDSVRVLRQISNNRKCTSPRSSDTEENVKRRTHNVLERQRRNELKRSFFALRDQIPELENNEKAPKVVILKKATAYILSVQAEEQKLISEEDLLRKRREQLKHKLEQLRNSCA
Method in brief: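 DMSO-normalised, bidirectionally fitted reporter mRNA signal. HepG2 cells transfected with cis reporter constructs, treated 24 h; transcripts detected by RT-PCR, 6-FAM primer extension and CE.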

[12] = ATG_NF_kB_CIS: Attagene CIS-FACTORIAL HepG2 Assay for human Nuclear Factor Kappa B (NF-kB) (AID 2282991); conditions: HepG2 Attagene cis-factorial NF-kB reporter mRNA; actives raise or lower the signal
Method in brief: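 Endpoint from a 52-component multiplexed HepG2 reporter panel: cis-regulated transcription units transiently transfected, 24 h dosing, reporter mRNA quantified by RT-PCR and capillary electrophoresis, scored as increase or decrease against DMSO.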

[13] = ATG_NRF2_ARE_CIS: Attagene CIS-FACTORIAL HepG2 Assay for human Nuclear Factor Erythroid 2 Related Factor 2 (NFR2) response to Antioxidant Response Elements (ARE) (AID 2282992); conditions: HepG2 Attagene ARE/NRF2 reporter, transcription factor activity; actives raise or lower the signal;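 as to AC50: reporter mRNA level measured by RT-PCR and capillary electrophoresis fluorescence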
Method in brief: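 Cis-factorial assay: transfected HepG2 reporter library, 24 h dosing, mRNA readout via RT-PCR/CE; DMSO-referenced bidirectional analysis.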

[14] = ATG_Oct_MLP_CIS: Attagene CIS-FACTORIAL HepG2 Assay for human Octamer-Binding Transcription Factor (Oct) (AID 2282993); conditions: HepG2 Attagene cis-factorial Oct reporter, mRNA; actives raise or lower the signal
Method in brief: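 Readout is reporter transcript level from RT-PCR with fluorescent primer extension and capillary electrophoresis, fitted in both directions against DMSO. Transfected HepG2 reporter units report endogenous factor activity after 24 h dosing.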

[15] = target: Cellular tumor antigen p53 (Homo sapiens) (UniProt P04637); assay: ATG_p53_CIS: Attagene CIS-FACTORIAL HepG2 Assay for human p53 Transcription Factor (AID 2282994); conditions: HepG2 p53 cis-element reporter, Attagene mRNA; actives raise or lower the signal
Chain of Cellular tumor antigen p53 (Homo sapiens) (P04637 whole entry, looked up): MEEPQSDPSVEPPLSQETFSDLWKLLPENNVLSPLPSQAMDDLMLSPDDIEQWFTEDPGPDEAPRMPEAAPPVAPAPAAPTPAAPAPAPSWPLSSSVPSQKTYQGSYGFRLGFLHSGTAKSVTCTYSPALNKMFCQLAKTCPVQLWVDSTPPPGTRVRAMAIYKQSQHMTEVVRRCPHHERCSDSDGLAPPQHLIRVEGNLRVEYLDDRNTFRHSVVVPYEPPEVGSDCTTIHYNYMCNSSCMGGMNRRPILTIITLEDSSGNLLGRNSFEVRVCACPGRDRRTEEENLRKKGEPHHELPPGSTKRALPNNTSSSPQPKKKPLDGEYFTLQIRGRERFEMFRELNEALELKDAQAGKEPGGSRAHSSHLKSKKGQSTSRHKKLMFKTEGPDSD
Method in brief: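 Using HepG2 hepatoma cells carrying cis-acting multiplexed reporters, mRNA induction is detected after a 24 h exposure. Gain- and loss-of-signal responses are fitted relative to DMSO-treated cells.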

[16] = BSK_3C_TissueFactor: BioMAP Diversity Plus: 3C Assay for Tissue Factor Biomarker Activity (AID 2282997); conditions: BioMAP 3C HUVEC, tissue factor biomarker readout; actives raise or lower the signal
Method in brief: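 Human vascular primary cells (umbilical vein endothelium) received test chemical; Tissue Factor was determined by ELISA at 24 h, and both gain and loss of signal versus DMSO were fitted.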

[17] = BSK_3C_uPAR: BioMAP Diversity Plus: 3C Assay for Urokinase-type plasminogen activator receptor (uPAR) Biomarker Activity (AID 2282998); conditions: BioMAP 3C HUVEC, uPAR biomarker ELISA; actives raise or lower the signal
Method in brief: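 Cell-surface uPAR on HUVEC (3C system) read by ELISA at 24 h post-treatment, with DMSO as baseline and fitting in both directions. Parallel cultures stained with SRB to flag overt cytotoxicity.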

[18] = BSK_3C_VCAM1: BioMAP Diversity Plus: 3C Assay for Vascular cell adhesion molecule 1 (VCAM1) Biomarker Activity (AID 2282999); conditions: BioMAP 3C HUVEC, VCAM1 ELISA, cytokine-stimulated; actives raise or lower the signal
Method in brief: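 Human umbilical vein endothelial cells were dosed with compound for 24 h, after which cell-surface VCAM-1 was quantified by ELISA. Bidirectional curve fitting used DMSO as negative control and activity baseline.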

[19] = target: Oxysterols receptor LXR-beta (Homo sapiens) (UniProt P55055); assay: ATG_LXRb_TRANS: Attagene TRANS-FACTORIAL HepG2 Assay for human Liver X Receptor beta (LXRb) (AID 2282981; active = hit-call score of the fitted dose curve at least 0.9, where 1 is the maximum); conditions: HepG2 Attagene TRANS GAL4-LXRb reporter, mRNA
Chain of Oxysterols receptor LXR-beta (Homo sapiens) (P55055 whole entry, looked up, the tested form may be a part): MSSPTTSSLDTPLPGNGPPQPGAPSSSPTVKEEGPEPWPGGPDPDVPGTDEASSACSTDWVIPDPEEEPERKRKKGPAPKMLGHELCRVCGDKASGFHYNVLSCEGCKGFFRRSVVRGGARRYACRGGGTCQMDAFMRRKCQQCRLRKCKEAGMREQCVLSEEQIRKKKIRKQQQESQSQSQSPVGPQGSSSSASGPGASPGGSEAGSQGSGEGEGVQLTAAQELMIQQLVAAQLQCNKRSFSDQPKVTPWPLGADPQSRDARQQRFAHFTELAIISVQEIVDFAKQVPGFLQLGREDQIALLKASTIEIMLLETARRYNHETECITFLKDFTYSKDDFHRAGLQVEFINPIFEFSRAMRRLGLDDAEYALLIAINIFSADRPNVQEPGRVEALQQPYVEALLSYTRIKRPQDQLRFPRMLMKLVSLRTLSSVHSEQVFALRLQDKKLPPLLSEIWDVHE
Method in brief: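 HepG2 cells transiently transfected with multiple reporter transcription units carrying chimeric NR-Gal4 proteins acting on GAL4-UAS reporters; compound exposure 24 h. Reporter mRNA quantified by RT-PCR, 6-FAM labelling, HpaI digestion and capillary electrophoresis; gain of signal versus DMSO.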

Measured: AC50

O=C(Cl)c1ccc(Cl)cc1Cl
not listed: [16] | [17] | [18] | [19]
inactive: all other assays above

CCN(CC)c1ccc(C=O)c(O)c1
active: [15] 70.5 µM
not listed: [4] | [19]
inactive: all other assays above

C=CCOC(=O)CC(C)C
not listed: [3] | [4] | [7] | [16] | [17] | [18]
inactive: all other assays above

Cc1ccc(O)cn1
active: [3] 25.4 µM
not listed: [5] | [16] | [17] | [18] | [19]
inactive: all other assays above

CCCCCCCCCCCCC[N+](C)(C)Cc1ccccc1
active: [13] 4.37 µM
not listed: [4] | [7] | [11] | [16] | [17] | [18]
inactive: all other assays above

O=C1C=CC(=O)N1c1ccc(Cc2ccc(N3C(=O)C=CC3=O)cc2)cc1
active: [9] 60.1 µM | [12] 11.2 µM | [13] 33.4 µM | [16] 5.47 µM | [17] 5.81 µM | [18] 7.45 µM
not listed: [5] | [6] | [19]
inactive: all other assays above

CCOCN(C(=O)CS(=O)(=O)O)c1c(C)cccc1CC
not listed: [11] | [16] | [17] | [18]
inactive: all other assays above

CCc1cccc(C)c1N(C(=O)C(=O)O)C(C)COC (stereo unspecified)
not listed: [4] | [5] | [7] | [11] | [16] | [17] | [18] | [19]
inactive: all other assays above

C=CC(=O)OCC(F)(F)C(F)(F)C(F)(F)C(F)(F)C(F)(F)C(F)(F)C(F)(F)C(F)F
active: [12] 80.2 µM
not listed: [4] | [13]
inactive: all other assays above
